Among the data in PubChem BioAssay (Tox21) are Potency and outcome values, retold here.

A number with no mark means an inactive call. Results filed as inconclusive are left out. Activity calls are given as the source filed them. Unless noted, calls come from the whole dose curve.

Experiment [1] in a line: Nuclear factor erythroid 2-related factor 2/antioxidant responsive element (Nrf2/ARE) small molecule agonists: qHTS cell viability counter screen in human keratinocytes (AID 1919968; active = well fitted curve in the direction sought with a large enough effect in the repeat runs; an effect the other way counts as inactive or inconclusive; note: nearly all actives have a fitted effect of over 55% in size). An outline of the steps:
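CellTiter-Fluor fluorescence, read 1 h after reagent, gave viability in the same wells as the ARE-luciferase assay. KeratinoSens cells (1,500/well) had 23 h compound exposure at 37 C/5% CO2 following 5 h plating.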
(In general: Quantitative high-throughput screening tests each substance at several concentrations.)

The nature of experiment [2]: Nuclear factor erythroid 2-related factor 2/antioxidant responsive element (Nrf2/ARE) small molecule agonists: luciferase reporter gene qHTS assay in human keratinocytes (AID 1919969). Note: nearly all actives have a fitted effect of over 35% in size.
The target in experiment [3] is Gonadotropin-releasing hormone receptor (Homo sapiens) (UniProt P30968). Nature of the experiment: Human gonadotropin-releasing hormone receptor (GnRHR) small molecule agonists, calcium flux assay in GnRHR-HEK293 cells (AID 1920063). Note: nearly all actives have a fitted effect of over 35% in size. The procedure, abridged: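 Agonist mode: compounds at 15 concentrations, in triplicate, went onto calcium dye-loaded GnRHR-HEK293 cells. Intracellular calcium was then followed as 480/540 nm fluorescence at 1 s intervals over 3 min.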
Sequence of Gonadotropin-releasing hormone receptor (Homo sapiens) (P30968 whole entry, looked up): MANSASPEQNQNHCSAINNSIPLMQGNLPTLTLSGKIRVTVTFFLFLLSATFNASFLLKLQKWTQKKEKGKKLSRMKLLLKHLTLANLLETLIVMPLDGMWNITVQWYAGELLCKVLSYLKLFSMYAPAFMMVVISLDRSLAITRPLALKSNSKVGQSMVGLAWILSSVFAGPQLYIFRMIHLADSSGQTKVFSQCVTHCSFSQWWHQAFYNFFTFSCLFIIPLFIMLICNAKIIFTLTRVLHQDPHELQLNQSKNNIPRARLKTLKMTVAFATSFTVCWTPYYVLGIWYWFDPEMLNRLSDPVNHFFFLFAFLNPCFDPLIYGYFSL

The target of experiment [4] is KiSS-1 receptor (Homo sapiens) (UniProt Q969F8). Nature of the experiment: Human kisspeptin (KISS1R) small molecule agonists, calcium flux assay in KISS1R-HEK293 cells (AID 1920064; active = well fitted curve in the direction sought with a large enough effect in the repeat runs; an effect the other way counts as inactive or inconclusive). The procedure, abridged: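 Agonist mode: intracellular calcium rise tracked at 1 s intervals over 3 min (480/540 nm) immediately after compound addition to dye-loaded KISS1R-HEK293 stable cells. Each compound tested at 15 concentrations in triplicate.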
Sequence of KiSS-1 receptor (Homo sapiens) (Q969F8 whole entry, looked up): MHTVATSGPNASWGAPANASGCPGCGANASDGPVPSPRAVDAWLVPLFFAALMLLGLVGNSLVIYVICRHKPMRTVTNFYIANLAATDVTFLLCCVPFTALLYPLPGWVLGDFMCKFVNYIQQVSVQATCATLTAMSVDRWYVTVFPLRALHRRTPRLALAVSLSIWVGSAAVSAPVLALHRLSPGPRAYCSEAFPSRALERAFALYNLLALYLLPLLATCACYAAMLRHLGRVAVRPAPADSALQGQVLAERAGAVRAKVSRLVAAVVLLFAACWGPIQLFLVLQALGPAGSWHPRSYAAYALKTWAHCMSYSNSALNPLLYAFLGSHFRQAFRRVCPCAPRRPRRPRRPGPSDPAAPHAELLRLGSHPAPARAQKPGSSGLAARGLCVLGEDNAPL
On the technique in general: Calcium flux is commonly read through the fluorescence of an indicator in the cells.

Experiment [5] can be described thus: p53 small molecule agonists, cell-based qHTS assay with rat liver microsomes (AID 1963578). An outline of the steps:
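Compound in DMSO added to p53RE-bla cells 5 h post-plating; rat microsomes/NADPH 0.5 mg/mL final; 16 h, 37 C; LiveBLAzer 2 h RT.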

Experiment [6] in a line: p53 small molecule agonists, cell-based qHTS assay with human liver microsomes: qHTS cell viability counter screen (AID 1963579). Note: nearly all actives have a fitted effect of over 45% in size. An outline of the steps:
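HLM-supplemented (0.5 mg/mL final) and NADPH-supplemented (0.5 mg/mL final) p53RE-bla cultures, 4,000 cells per well, were dosed with compounds in DMSO for 16 h at 37 C; luminescent ATP detection (CellTiter-Glo, 30 min, room temperature) quantified surviving cells.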

A short description of experiment [7]: p53 small molecule agonists, cell-based qHTS assay with rat liver microsomes: qHTS cell viability counter screen (AID 1963580). Note: nearly all actives have a fitted effect of over 45% in size. An outline of the steps:
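Luminescent ATP readout (CellTiter-Glo, 30 min at room temperature) reports viability of p53RE-bla HCT-116 cells after 16 h at 37 C with test compounds under metabolic activation by rat liver microsomes and NADPH at 0.5 mg/mL final each.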

Experiment [8] can be described thus: p53 small molecule agonists, cell-based qHTS assay: qHTS cell viability counter screen (AID 1963581). Note: nearly all actives have a fitted effect of over 45% in size. An outline of the steps: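 Counter screen read by CellTiter-Glo luminescence (ATP content, 30 min at room temperature), run in the same wells as the beta-lactamase reporter read. HCT-116 p53RE-bla cells saw compounds for 16 h at 37 C.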
Experiment [9] is described as follows: p53 small molecule agonists, cell-based qHTS assay (AID 1963582; active = well fitted activation curve with a large enough effect in the signal ratio in the repeat runs, not every such curve was filed as active; the % refers to the signal ratio). An outline of the steps: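 Read-out is beta-lactamase FRET fluorescence after 2 h at room temperature with LiveBLAzer B/G substrate. p53 response element-bla cells were treated 16 h at 37 C with compounds in DMSO, added 5 h after seeding.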
Experiment [10] concerns the target 5-hydroxytryptamine receptor 2A (Homo sapiens) (UniProt P28223). Nature of the experiment: 5-hydroxytryptamine receptor 2A (HTR2A) small molecule antagonists, cell-based qHTS assay (AID 1963586). Note: nearly all actives have a fitted effect of over 45% in size. Note: potency is the fitted concentration of half-maximal effect. The procedure, abridged:
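CHO cells stably expressing human HTR2A were plated for 18 h at 37 C, then loaded with calcium dye for 1 h. Compounds were preincubated 5 min at room temperature before DOI (4 nM solution) was added. Kinetic fluorescence was read for 3 min.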

In experiment [11] the target is Muscarinic acetylcholine receptor M1 (Homo sapiens) (UniProt P11229). Nature of the experiment: Cholinergic receptor muscarinic 1 (CHRM1) small molecule agonists, cell-based qHTS assay (AID 1963589). Note: nearly all actives have a fitted effect of over 35% in size. An outline of the steps:
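Agonist-mode calcium-flux screen: compounds at 15 concentrations, three independent runs, were pin-transferred onto dye-loaded human CHRM1-CHO cells. Fluorescence was then recorded kinetically every second over minutes.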

Experiment [12] in a line: cAMP Responsive Elements (CRE) small molecule agonists, cell-based qHTS assay (AID 1963590). An outline of the steps:
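Agonist mode: compound added to CRE-bla HEK 293T cells (2,000/well, 18 h after plating) for 3 h at 37 C/5% CO2. Reporter activity detected via FRET beta-lactamase substrate, 2 h room-temperature loading.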

A short description of experiment [13]: cAMP Responsive Elements (CRE) small molecule antagonists, cell-based qHTS assay (AID 1963591; active = well fitted inhibition curve with a large enough effect in the signal ratio in the repeat runs, not every such curve was filed as active; the % refers to the signal ratio). An outline of the steps:
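Antagonist mode: compounds are added alongside the adenylyl cyclase activator NKH477 (0.25 uM final) to CRE-bla HEK293T cells for 3 h. LiveBLAzer FRET substrate, 2 h at room temperature, reports bla expression.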

Experiment [14] addresses Beta-2 adrenergic receptor (Homo sapiens) (UniProt P07550). Nature of the experiment: Adrenergic beta2 receptor (ADRB2) small molecule antagonists, cell-based qHTS assay (AID 1963592). Note: series mostly up to about 92 µM; nearly all actives have a fitted effect of over 50% in size. The procedure, abridged: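 Assay format: CHO-ADRB2 cells, 18-20hr seeding at 37C/5% CO2, then compound plus 1nM isoproterenol agonist mix for 0.5hr RT. Homogeneous time-resolved fluorescence cAMP detection after 1hr, expressed as 665/615 nm ratio.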

Experiment [15] deals with D(2) dopamine receptor (Homo sapiens) (UniProt P14416). In words: Dopamine D2 receptor (DRD2) small molecule agonists, cell-based qHTS assay (AID 1963594). Note: nearly all actives have a fitted effect of over 35% in size. An outline of the steps: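 HEK293 cells stably expressing DRD2 were cultured 24 h at 37 C, then given Ro20-1724 (0.1 mM final) and compounds for 10 min at room temperature. NKH477 (200nM) was then added for 30 min. cAMP was read by HTRF.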
Sequence of D(2) dopamine receptor (Homo sapiens) (P14416 whole entry, looked up): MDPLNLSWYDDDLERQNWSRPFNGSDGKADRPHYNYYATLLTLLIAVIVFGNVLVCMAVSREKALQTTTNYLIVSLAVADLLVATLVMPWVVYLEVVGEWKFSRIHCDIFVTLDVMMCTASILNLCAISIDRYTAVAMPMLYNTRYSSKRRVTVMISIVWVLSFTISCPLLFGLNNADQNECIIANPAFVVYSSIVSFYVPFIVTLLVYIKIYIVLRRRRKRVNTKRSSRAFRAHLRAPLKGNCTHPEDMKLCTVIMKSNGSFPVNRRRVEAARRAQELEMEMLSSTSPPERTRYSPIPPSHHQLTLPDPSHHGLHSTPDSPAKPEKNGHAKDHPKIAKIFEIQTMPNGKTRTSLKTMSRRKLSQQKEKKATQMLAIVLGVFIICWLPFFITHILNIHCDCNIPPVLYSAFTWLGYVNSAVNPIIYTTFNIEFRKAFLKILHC

The target is the same in experiment [16]. Nature of the experiment: Dopamine D2 receptor (DRD2) small molecule antagonists, cell-based qHTS assay (AID 1963595; active = well fitted inhibition curve with a large enough effect in the signal ratio in the repeat runs, with a control signal flat; the % refers to the signal ratio). An outline of the steps: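 HEK293 cells stably expressing DRD2 were preincubated with 0.1 mM Ro20-1724, then with compound for 10 min at room temperature. Cells were stimulated with 200 nM NKH477 plus 12 nM quinpirole for 30 min, and cAMP was read by HTRF.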

Experiment [17] is described as follows: G protein-coupled receptor (GPCR) small molecule agonists, calcium flux assay: HEK293 wild type cell line counter screen (AID 1920065). The procedure, abridged: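 Calcium flux counter screen: compound added in agonist mode at 15 concentrations in triplicate to dye-loaded parental HEK293 cells. Fluorescence (480/540) read kinetically for 3 min; ATP served as positive control.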

Experiment [18] concerns the target Muscarinic acetylcholine receptor M1 (Homo sapiens) (UniProt P11229). Nature of the experiment: Cholinergic receptor muscarinic 1 (CHRM1) small molecule antagonists, cell-based qHTS assay (AID 1963588). Note: nearly all actives have a fitted effect of over 40% in size. An outline of the steps: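 Compounds were tested at 15 concentrations in three independent runs. Dye-loaded CHRM1-CHO cells were exposed 5 min at room temperature before stimulation by acetylcholine added at 50nM. Intracellular calcium was read kinetically on FDSS for 3 min.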

Experiment [19] has as its target Beta-2 adrenergic receptor (Homo sapiens) (UniProt P07550). In words: Adrenergic beta2 receptor (ADRB2) small molecule agonists, cell-based qHTS assay (AID 1963593).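 Note: CHO cells stably overexpressing human ADRB2.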 An outline of the steps:
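CHO cells stably over-expressing ADRB2 were plated overnight at 37C, then dosed with compounds plus a stimulation mix containing 100uM IBMX and 25uM Ro-20-1724 for 0.5hr at room temperature. cAMP was measured by HTRF competition, 1hr.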

The target in experiment [20] is 5-hydroxytryptamine receptor 2A (Homo sapiens) (UniProt P28223). Nature of the experiment: 5-hydroxytryptamine receptor 2A (HTR2A) small molecule agonists, cell-based qHTS assay (AID 1963587). Note: nearly all actives have a fitted effect of over 30% in size. The procedure, abridged: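 HTR2A-CHO cells, plated 18 h at 37 C/5% CO2, dye-loaded 1 h at 37 C; compounds in DMSO added by pin tool (agonist mode). Intracellular calcium flux read as kinetic fluorescence on FDSS over 2 min at 1 s intervals.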
Sequence of 5-hydroxytryptamine receptor 2A (Homo sapiens) (P28223 whole entry, looked up): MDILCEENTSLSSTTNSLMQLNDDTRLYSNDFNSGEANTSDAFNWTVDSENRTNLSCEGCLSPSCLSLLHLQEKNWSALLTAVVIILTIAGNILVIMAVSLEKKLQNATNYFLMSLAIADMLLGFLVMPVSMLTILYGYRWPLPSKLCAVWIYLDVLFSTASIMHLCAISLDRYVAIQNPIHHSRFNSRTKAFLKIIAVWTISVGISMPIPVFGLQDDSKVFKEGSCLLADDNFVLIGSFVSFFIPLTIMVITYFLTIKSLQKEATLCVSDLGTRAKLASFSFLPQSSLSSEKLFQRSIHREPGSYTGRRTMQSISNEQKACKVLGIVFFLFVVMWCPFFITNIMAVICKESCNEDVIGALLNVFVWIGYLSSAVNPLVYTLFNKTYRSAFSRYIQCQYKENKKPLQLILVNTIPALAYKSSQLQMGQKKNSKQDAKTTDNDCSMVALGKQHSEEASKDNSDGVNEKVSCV

Sequence of Muscarinic acetylcholine receptor M1 (Homo sapiens) (P11229 whole entry, looked up): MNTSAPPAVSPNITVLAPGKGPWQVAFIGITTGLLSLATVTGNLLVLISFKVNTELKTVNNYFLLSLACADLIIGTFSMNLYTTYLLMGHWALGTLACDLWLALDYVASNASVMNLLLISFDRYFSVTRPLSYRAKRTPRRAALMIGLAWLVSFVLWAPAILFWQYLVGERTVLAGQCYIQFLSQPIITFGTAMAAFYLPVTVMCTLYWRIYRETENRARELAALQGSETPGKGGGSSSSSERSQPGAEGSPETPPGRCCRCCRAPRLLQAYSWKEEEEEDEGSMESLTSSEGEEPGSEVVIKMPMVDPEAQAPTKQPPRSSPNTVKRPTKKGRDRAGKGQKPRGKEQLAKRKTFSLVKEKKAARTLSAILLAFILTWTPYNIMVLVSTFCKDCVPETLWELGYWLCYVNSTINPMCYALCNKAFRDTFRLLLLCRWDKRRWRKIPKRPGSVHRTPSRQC
Sequence of Beta-2 adrenergic receptor (Homo sapiens) (P07550 whole entry, looked up): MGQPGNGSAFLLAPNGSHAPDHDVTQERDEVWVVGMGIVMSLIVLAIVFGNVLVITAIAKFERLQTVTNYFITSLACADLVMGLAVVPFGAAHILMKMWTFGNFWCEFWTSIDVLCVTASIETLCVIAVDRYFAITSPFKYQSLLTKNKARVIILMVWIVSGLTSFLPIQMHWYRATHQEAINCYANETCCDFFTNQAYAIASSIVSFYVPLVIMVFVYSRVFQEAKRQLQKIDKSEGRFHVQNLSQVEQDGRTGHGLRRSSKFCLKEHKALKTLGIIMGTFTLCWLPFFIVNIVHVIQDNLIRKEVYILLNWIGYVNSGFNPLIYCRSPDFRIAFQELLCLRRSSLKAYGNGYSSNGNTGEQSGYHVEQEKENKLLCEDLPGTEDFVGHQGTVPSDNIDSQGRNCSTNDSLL

On to `CC(c1cc(C(C)(C)C)cc(C(C)(C)C)c1O)c1cc(C(C)(C)C)cc(C(C)(C)C)c1O`, for which the Potency result in experiment [1], in experiment [2], in experiment [3], in experiment [5], in experiment [6] and in experiment [7] was “inactive” throughout. Moreover, the Potency entry in experiment [8], in experiment [9], in experiment [10], in [11], in [12] and in experiment [13] was “inactive” in each case. Moreover, the Potency entry in experiment [14], in experiment [15] and in experiment [16] was “inactive” each time. In [4], the result was inactive.
Consider `C[C@H](N)[C@H](O)c1cccc(O)c1`, for which the Potency result in [1], in experiment [2], in experiment [3], in experiment [6], in experiment [7] and in [8] was “inactive” each time. The Potency result in experiment [9], in experiment [18], in [11], in experiment [12], in [13] and in experiment [14] was “inactive” throughout. For the same compound, in experiment [16], the Potency entry is “inactive”. In addition, the result in [4] and in [17] was inactive.
Regarding `CC1(C)S[C@@H]2[C@H](NC(=O)Cc3ccccc3)C(=O)N2[C@H]1C(=O)O` (tested in a mixture with another compound), the Potency result in experiment [1], in [2], in [3], in [5], in experiment [6] and in experiment [7] was “inactive” in each case. Further, the Potency result in [8], in experiment [9], in [12], in [13], in experiment [14] and in [19] was “inactive” each time. Moreover, the Potency result in [15] and in [16] was “inactive” throughout. For the same compound, the outcome in [4] was inactive.
`CC(C)COC(=O)COc1cc(Cl)c(Cl)cc1Cl`: the Potency entry in experiment [1], in experiment [2], in experiment [3], in experiment [5], in experiment [6] and in experiment [7] was “inactive” in each case. The Potency result in [8], in experiment [9], in [20], in experiment [18], in experiment [11] and in [14] was “inactive” each time. The Potency result in experiment [15] and in [16] was “inactive” each time. Moreover, in [4], the outcome was inactive.
With `O=C1CCCC(=O)C1`, the Potency entry in [1], in [2], in [3], in experiment [5], in experiment [6] and in [7] was “inactive” throughout. Also, the Potency result in experiment [8], in experiment [9], in experiment [10], in [20], in experiment [18] and in experiment [11] was “inactive” throughout. For the same compound, the Potency result in [12], in experiment [13], in experiment [14], in experiment [15] and in experiment [16] was “inactive” each time. Moreover, the result in [4] was inactive.
Regarding `O=C(O)c1cc(Cl)cc(Cl)c1`, the Potency entry in experiment [1], in experiment [2], in experiment [3], in experiment [5], in [6] and in experiment [7] was “inactive” each time. Also, the Potency entry in experiment [8], in experiment [9], in experiment [10], in experiment [20], in [11] and in [14] was “inactive” each time. Moreover, the Potency result in [15] and in experiment [16] was “inactive” each time. Further, in [4], the outcome was inactive.
Take `CC(C)Cc1ccc(C(C)C(=O)OCc2ccccn2)cc1` (centres undefined): the Potency entry in experiment [1], in [2], in [3], in experiment [5], in experiment [6] and in experiment [7] was “inactive” each time. In addition, the Potency result in experiment [8], in experiment [9], in [11], in experiment [12], in [14] and in [19] was “inactive” throughout. In addition, the Potency result in [16] was “inactive”. Also, the result in [4] was inactive. In addition, the Potency in [10] was 2.05 µM (active).
